In PubChem BioAssay:
Active and inactive are the calls of the source. Unless noted, the rule behind the calls is not given here.

Experiments:
[1] = system: XIP peptide (Xip251-270) binding; test: small-molecule binders of XIP peptide, primary screen, biochemical, small-molecule microarray, fluorescence 635/667 nm, 0.1 µg/mL protein (AID 1182); details: fluorescent protein binding, 635 nm, higher = more signal, called active from +8 up or from −8 down
[2] = system: XIP peptide (Xip251-270); test: small-molecule binders of XIP peptide, primary screen, biochemical, small-molecule microarray, fluorescence 635/667 nm, 0.5 µg/mL protein (AID 1183); details: small-molecule microarray binding, fluorescence 635 nm; higher = more signal
[3] = Plasmodium falciparum growth inhibition, primary screen, strain 3D7, DAPI fluorescence, 100 nL (AID 1184);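 note: parasites grown inside human red blood cells in medium with human serum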; details: P. falciparum 3D7 growth, 3 d, higher = more signal
[4] = target: Homeobox protein Hox-A13 (Mus musculus) (UniProt Q62424); test: inhibitors of HoxA13-DNA binding, primary screen, biochemical, fluorescence polarization, labeled oligonucleotide (AID 1185); details: 15 min, higher = more signal, called active from +8 up or from −8 down
Homeobox protein Hox-A13 (Mus musculus), sequence (Q62424 whole entry, looked up): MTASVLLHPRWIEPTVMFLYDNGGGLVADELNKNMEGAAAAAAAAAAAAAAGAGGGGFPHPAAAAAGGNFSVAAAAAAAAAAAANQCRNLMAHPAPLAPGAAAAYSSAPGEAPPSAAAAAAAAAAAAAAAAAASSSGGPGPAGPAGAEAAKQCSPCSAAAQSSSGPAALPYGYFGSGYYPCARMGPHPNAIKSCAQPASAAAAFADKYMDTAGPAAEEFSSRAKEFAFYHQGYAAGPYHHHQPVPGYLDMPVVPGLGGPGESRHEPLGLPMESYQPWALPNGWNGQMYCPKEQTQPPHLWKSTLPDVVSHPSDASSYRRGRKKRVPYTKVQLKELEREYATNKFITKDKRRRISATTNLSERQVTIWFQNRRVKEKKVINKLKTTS

[5] = inhibitors of hydroxyurea-induced Chk1 phosphorylation, primary screen, imaging, HeLa, phospho-Chk1 antibody, percent positive cells (AID 1186); details: hydroxyurea-induced phospho-Chk1 immunofluorescence imaging, higher = more signal
[6] = inhibitors of hydroxyurea-induced Chk1 phosphorylation, primary screen, imaging, HeLa, phospho-Chk1 nuclear intensity (AID 1187); details: hydroxyurea-induced phospho-Chk1 immunofluorescence imaging, higher = more signal

SMILES | composite z-score [1] | composite z-score [2] | z-score [3] | z-score [4] | z-score [5] | z-score [6]
C=C(C(=O)CC[C@H](OC(=O)c1cccnc1)c1ccc(OCCO)cc1)C(C)C | 0.538 (inactive) | 0.551 | -2.02 | -4.81 (inactive) | 0.387 (inactive) | 0.05 (inactive)
COCCOC(=O)N1C(=O)[C@@]2(c3cc(C#Cc4ccc(OC)cc4)ccc31)[C@H](C(=O)N1CCc3cc(OC)c(OC)cc3C1)[C@H]1C(=O)O[C@H](c3ccccc3)[C@H](c3ccccc3)N1[C@@H]2c1ccc(OCCO)cc1 | -0.266 (inactive) | 0.688 | -2.22 | 2.6 (inactive) | 0.0413 (inactive) | 0.277 (inactive)
CC1CC/C=C\[C@H]2OC34C=CCN(c5ccc(Cl)cc5)C(=O)[C@H]3N(C(CO)C(C)C)C(=O)[C@]4(C)C2C(=O)O1 (stereo partly drawn) | -0.279 (inactive) | 0.277 | -0.0809 | -5.44 (inactive) | -0.466 (inactive) | -0.512 (inactive)
COc1ccc([Si](C)(C)[C@H]2[C@H](CC(=O)N3CCC[C@H]3CO)O[C@@]3(C(=O)N(Cc4ccc(N5C(=O)c6cccc7cccc5c67)cc4)c4ccccc43)[C@@H]2C)cc1 | 0.531 (inactive) | 0.803 | -1.95 | -3.9 (inactive) | 0.171 (inactive) | -0.4 (inactive)
COC(=O)[C@@]1(Cc2ccccc2)[C@H]2c3cc(C(=O)N4CCCC4)n(Cc4ccccc4)c3C[C@H]2CN1C(=O)c1ccccc1 | 3.1 (inactive) | -0.179 | -1.12 | -4.13 (inactive) | 0.234 (inactive) | 0.167 (inactive)
CCCC=C(CCC)[C@@H](NS(=O)(=O)c1cccc2cccnc12)c1ccc(C(=O)OC)cc1 | -0.357 (inactive) | 0.315 | -0.271 | -2.22 (inactive) | -0.767 (inactive) | -0.492 (inactive)
C=CCC(OC(C)=O)[C@@H]1[C@@H](N(Cc2cccc3ccccc23)C(=O)c2ccc(C)cc2)c2cc(OCCCO)ccc2N1C(=O)c1ccc2ccccc2c1 (stereo partly drawn) | 0.591 (inactive) | 0.52 | -2.2 | -0.0802 (inactive) | -0.995 (inactive) | -0.761 (inactive)
C/C=C/[C@@H](CCn1cc([C@H](O)c2ccccc2)nn1)[Si](C)(C)c1ccc(OC)cc1 | 0.895 (inactive) | 0.778 | -0.689 | -6.33 (inactive) | 0.546 (inactive) | -0.159 (inactive)
N#Cc1ccc(NN2C(C(O)c3ccco3)C=CC3C(=O)N(c4ccccc4)C(=O)C32)cc1 (stereo not drawn) | -0.323 (inactive) | 0.347 | 1.1 | -1.96 (inactive) | -0.124 (inactive) | -0.228 (inactive)
CCCC=C(CCC)[C@@H](NS(=O)(=O)c1ccccc1)c1ccc(C(F)(F)F)cc1 | -0.363 (inactive) | 0.528 | 0.118 | -1.19 (inactive) | -0.147 (inactive) | -0.423 (inactive)
CN(C)CCCN1C(=O)[C@@]2(Cc3ccccc31)c1ccccc1C(=O)N(Cc1ccccc1)[C@H]2c1ccc(CO)cc1 | 0.0022 (inactive) | 0.324 | -1.47 | 1.06 (inactive) | -0.384 (inactive) | -0.682 (inactive)
C=CCOC(=O)[C@@H]1[C@H]2C(=O)O[C@H](c3ccccc3)[C@H](c3ccccc3)N2[C@H](c2ccc(OCCOC(=O)[C@@H]3C[C@@H]4C(=O)N5CCC[C@H]5C(=O)N4[C@@H]3c3cccc(OCCO)c3)cc2)[C@@]12C(=O)Nc1ccc(I)cc12 | 0.284 (inactive) | 0.632 | -1.72 | 1.17 (inactive) | 0.021 (inactive) | 0.318 (inactive)
C[C@H]1NC(=O)C([C@@H](C)OCc2ccccc2)NC(=O)[C@@]23C(=O)N[C@@H](Cc4ccccc4)C2[C@H](C)[C@@]2(C)O[C@H]2C3/C=C/CC/C=C/CNC1=O (stereo partly drawn) | 0.249 (inactive) | -0.764 | -2.74 | -6.35 (inactive) | -0.295 (inactive) | 0.3 (inactive)
COc1ccc(C#Cc2ccc3c(c2)[C@]2(C(=O)N3)[C@H](C(N)=O)[C@H]3C(=O)O[C@H](c4ccccc4)[C@H](c4ccccc4)N3[C@@H]2c2ccc(O)cc2)cc1 | 1.13 (inactive) | 0.712 | 0.0021 | -0.559 (inactive) | -0.607 (inactive) | -0.861 (inactive)
CC(C)CNC(=O)[C@@]1(C)c2ccccc2C(=O)N(Cc2ccccc2)[C@H]1c1ccc(CO)cc1 | 1.06 (inactive) | -0.951 | 0.301 | -2.75 (inactive) | 0.105 (inactive) | -0.267 (inactive)
C=C(CCCC)/C(=C/C[C@@H](OC(=O)c1ccncc1)c1ccccc1OCCO)c1cc(C(=O)OC)ccc1OC | 0.711 (inactive) | -0.127 | -2.98 | -3.47 (inactive) | -0.585 (inactive) | 0.185 (inactive)
C=CCOc1ccc([C@@H]2CC=C(C(=O)OCC)[C@H](c3cccc(Br)c3)N2S(=O)(=O)c2ccc(C)cc2)cc1 | -0.355 (inactive) | -0.498 | -1.94 | 0.422 (inactive) | -0.0778 (inactive) | 0.295 (inactive)

SMILES | composite z-score [1] | composite z-score [2] | z-score [3] | z-score [4] | z-score [5] | z-score [6]
CO[C@H]1O[C@H](CO)[C@@H](OC(=O)Nc2ccc(C(F)(F)F)cc2)[C@H](OC(=O)Nc2ccccc2)[C@H]1OC(=O)Nc1ccccc1 | 1.91 (inactive) | 0.911 | -2.56 | -5.12 (inactive) | -0.628 (inactive) | -0.699 (inactive)
N#Cc1ccc(NN2C(C(O)c3ccccc3)C=CC3C(=O)N(c4ccccc4)C(=O)C32)cc1 (stereo not drawn) | 0.283 (inactive) | 0.026 | 0.635 | -2.61 (inactive) | 0.422 (inactive) | 0.691 (inactive)
CC(C)C(CO)N1C(=O)[C@@H]2[C@H]3C(=O)OCC=C[C@H]3OC23C=CCN(Cn2nnc4ccccc42)C(=O)[C@@H]13 (stereo partly drawn) | -0.406 (inactive) | -0.705 | -0.229 | -3.05 (inactive) | 0.123 (inactive) | 0.11 (inactive)
O=C1C[C@@](C(=O)O)(c2ccc([N+](=O)[O-])cc2)[C@@H](c2ccc(CO)cc2)N1CC12CC3CC(CC(C3)C1)C2 | 0.312 (inactive) | 0.748 | -0.626 | -3.96 (inactive) | -0.226 (inactive) | -0.715 (inactive)
NC(=O)NCC#Cc1ccc2c(c1)[C@]1(C(=O)N2)[C@H](c2ccc(O)cc2)N2[C@H](c3ccccc3)[C@H](c3ccccc3)OC(=O)[C@H]2[C@@H]1C(N)=O | -0.0765 (inactive) | 0.603 | 0.637 | -4.21 (inactive) | -0.681 (inactive) | -0.878 (inactive)
COC(=O)[C@@]1(Cc2ccccc2)[C@H]2c3cc(C(=O)N(C)C)n(Cc4ccc(O)c(OC)c4)c3C[C@H]2CN1C(=O)c1ccccc1 | 0.332 (inactive) | 0.664 | -1.55 | -5.2 (inactive) | 0.197 (inactive) | -0.0257 (inactive)
COC(=O)c1c(CC[C@@H](CO)NC(=O)N[C@@H](C)Cn2cc(C3(O)CCCC3)nn2)oc(C(C)=O)c1C(=O)OC | -0.0616 (inactive) | 0.407 | -2.04 | -1.93 (inactive) | 1.1 (inactive) | 0.929 (inactive)
CC(C)CNC(=O)[C@@]1(c2ccc([N+](=O)[O-])cc2)CC(=O)N(C(C)C)[C@@H]1c1ccc(CO)cc1 | -0.299 (inactive) | 0.131 | -0.253 | -1.21 (inactive) | -0.19 (inactive) | -0.0822 (inactive)
C[N+](C)(C)CCCCNC(=O)[C@H]1C[C@H]2C(=O)NCC(=O)N2[C@H]1c1ccc(O)cc1 | 0.696 (inactive) | 0.922 | 0.258 | -0.735 (inactive) | -1.02 (inactive) | -0.701 (inactive)
C=CCC(OC(C)=O)[C@@H]1[C@@H](N(Cc2cc3ccccc3o2)C(=O)Cc2ccc(OC)cc2)c2cc(OCCCO)ccc2N1C(=O)c1ccc(-c2ccccc2)cc1 (stereo partly drawn) | -0.341 (inactive) | -0.236 | -2.84 | -1.11 (inactive) | 0.298 (inactive) | 0.549 (inactive)
CN(C)C(=O)[C@@]1(CCC(=O)OC(C)(C)C)N=C(c2ccc(OCCCO)cc2)O[C@H]1c1ccccc1N=[N+]=[N-] | 1.55 (inactive) | 0.825 | -2.36 | -5.33 (inactive) | -0.146 (inactive) | -0.222 (inactive)
COc1ccc([Si](C)(C)[C@@H]2[C@@H](CCO)O[C@]3(C(=O)N(Cc4cccc(N5C(=O)COc6ccccc65)c4)c4ccccc43)[C@H]2C)cc1 | -0.417 (inactive) | 0.763 | -2.78 | -1.01 (inactive) | -1.02 (inactive) | -1.18 (inactive)
O=C1c2ccccc2[C@](Cc2ccccc2I)(C(=O)NC2CC2)[C@H](c2ccc(CO)cc2)N1Cc1ccccc1Cl | 1.33 (inactive) | -0.154 | -1.03 | -4.21 (inactive) | 0.129 (inactive) | -0.341 (inactive)
COCCCNC(=O)[C@@]1(Cc2ccccc2I)c2ccccc2C(=O)N(Cc2ccccc2Cl)[C@H]1c1ccc(CO)cc1 | 1.75 (inactive) | 0.595 | -1.22 | -4.93 (inactive) | -0.152 (inactive) | 0.187 (inactive)
COCCCNC(=O)[C@@]1(Cc2ccccc2)COC(c2ccc(OCCCO)cc2)=N1 | 0.506 (inactive) | 0.811 | -0.723 | -4.31 (inactive) | -0.0447 (inactive) | -0.109 (inactive)
COCCCNC(=O)[C@@H]1c2ccccc2C(=O)N(c2ccc(C)cn2)[C@H]1c1ccc(CO)cc1 | -0.0692 (inactive) | 0.305 | -1.38 | -0.943 (inactive) | -0.106 (inactive) | 0.236 (inactive)
